Bioassay records: PubChem BioAssay, National Center for Advancing Translational Sciences (NCATS)
Most compounds without a hit are left out; they make up all but 14% or so of the library.
HCMV antiviral: qHTS Assay for inhibitors of the human cytomegalovirus (HCMV); HFF cells, HCMV-luciferase reporter, 72 h; hits give low values; activity change, negative = inhibition, % at 57.5 µM; hit rate 4.5% among 410,000; AID 1259415, 2018; in the data active = activity change below about -60%; inconclusive = no clear call, values can overlap the other calls; inactive = above about -39%
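Steps: HFFs plated, 16 h 37C; compounds added; HCMV-luciferase added to MOI 1 PFU/cell; 72 h 37C; OneGlo reagent, 5 min room temperature; luminescence read, normalized to controls.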
Lassa entry inh: qHTS for Inhibitors of binding or entry into cells for Lassa Virus | Lassa virus pseudotype entry inhibition, cell reporter | Potency, µM (titrated, usually from 37.9 µM), inactives show at the highest dose activity change, negative = inhibition, actives largely listed as inhibitors | hit rate 1.2% among 300,000; calls by dose curve; tested in HEK293 cells; note: potency is the fitted concentration of half-maximal effect; nearly all actives have a fitted effect of over 50% in size
Pf growth 48h: Primary qHTS for delayed death inhibitors of the malarial parasite plastid, 48 hour incubation. hit rate 5.9% among 310,000. P. falciparum luciferase growth in erythrocytes, 48 h. AID 504832, 2011. Potency, µM (doses to about 28.7 µM), without a hit: top-dose activity change, negative = inhibition, actives largely listed as inhibitors; note: potency is the fitted concentration of half-maximal effect
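Compounds are pin-transferred into medium, infected erythrocytes (2% hematocrit, 0.1% parasitemia final) are added, and plates sit one parasite generation at 37 C in 5% CO2. Detection reagent is then added and luminescence measured.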
HCV inh: qHTS Assay for Inhibitors of Hepatitis C Virus (HCV). hit rate 3.4% among 340,000. Huh7.5.1 HCVcc-Cre infection, luciferase reporter, 44 h. Potency, µM (highest dose often 41.8 µM), for the others: at the highest dose activity change, negative = inhibition, usual class: inhibitors; note: potency is the fitted concentration of half-maximal effect
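1,000 cells/well; 4 h culture; + compound; + HCVcc-Cre (~0.5 moi); 44 h; luciferase substrate, RT 15 min; read 15 sec.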
Pf growth 96h: Primary qHTS for delayed death inhibitors of the malarial parasite plastid, 96 hour incubation; hit rate 6.9% among 320,000; P. falciparum luciferase reporter growth, 96 h; Potency, µM (doses to about 28.7 µM), without a hit: at the top dose activity change, negative = inhibition, actives largely listed as inhibitors; note: potency is the fitted concentration of half-maximal effect
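Delayed-death screen, second-generation endpoint: infected erythrocytes, 2% hematocrit, 0.05% parasitemia final; 96 hours at 37 C, 5% CO2; luciferase detection reagent; luminescence decrease equals reduced growth.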
Marburg entry inh: qHTS for inhibitors of binding or entry into cells for Marburg Virus | hit rate 1.8% among 300,000 | Potency, µM (doses to about 37.8 µM), inactives show at the top dose activity change, negative = inhibition, usual class: inhibitors | Marburg virus pseudotyped entry inhibition, cell reporter; calls by dose curve; tested in HEK293 cells; note: potency is the fitted concentration of half-maximal effect
Numbers without * were called inactive; i = inactive; ? = inconclusive; · = no result shown; + = active, no number; [ ] = remark or other dose. Unless noted, calls come from the whole dose curve; as a rule, active = well fitted inhibition curve with a large enough effect; inconclusive = small, poorly fitted or top-dose-only effect, or another doubt; inactive = no such curve, though single readings can be large or run the other way. % is set by controls: 0 for no effect and ±100 for the full control effect.

SMILES | HCMV antiviral | Lassa entry inh | Pf growth 48h | HCV inh | Pf growth 96h | Marburg entry inh
Cc1ccc(S(=O)(=O)N2CCN(CC(=O)N3CCCC3)CC2)c(C)c1 | ? | · | · | -14% | · | ·
CC1(COc2ccc(CC3SC(=O)NC3=O)cc2)CCCCC1 (stereo not drawn) | · | · | -13% | · | -9% | ·
O=Cc1cccn1-c1cccc([N+](=O)[O-])c1 | -27 | 15% | 78% | -18% | 2.6µM* | -1%[46.1 µM]
COc1cc(NS(=O)(=O)c2cc3[nH]c(=O)c(=O)[nH]c3cc2C)cc(OC)c1OC | 1 | · | ? | 9% | 0% | ·
CC1CC(C)C(=NNC(N)=O)C(C(O)CC2CCC(=O)NC2=O)C1 (stereo not drawn) | ? | ? | · | 10µM* | · | ?
S=c1nc2ccccc2c2nc(-c3ccccc3Br)[nH]n12 | -5 | 19%[46.1 µM] | 2.9µM* | 4% | 2.3µM* | 15%[46.1 µM]
CCC[C@H]1[C@@H](NS(=O)(=O)c2ccc3ccccc3c2)CC[C@@]23CCCN2C(=O)CCC[C@@H]13 | -14 | · | · | · | · | ·
Cn1c(Oc2ccc(Cl)cc2)nc2c1c(=O)n(Cc1ccc(F)cc1)c(=O)n2C | -9 | 1%[46.1 µM] | · | · | · | 1%[46.1 µM]
O=C1NCCCC1C(=O)N1CCN(C(=O)C2CCCNC2=O)CC1 (stereo not drawn) | · | · | 12µM* | · | -22% | 2%
CCCn1c(=N)n(CC(O)c2ccc(C)cc2)c2ccccc21 (stereo not drawn) | -21 | -20%[46.1 µM] | 5.2µM* | -22% | 4.1µM* | ?
Cc1cc(C(=O)NCC(c2ccco2)N2CCCC2)c2ccccc2n1 (stereo not drawn) | -25 | · | ? | 0% | 10µM* | ·
O=C(c1ccc(N2CCN(C(=O)c3ccccc3)CC2)cc1)c1cccc(F)c1 | -32 | -22%[46.1 µM] | ? | ? | 0% | ?
CC1(Cc2cc(Cl)ccc2C(F)(F)F)C(=O)Nc2cc(-c3ccccc3Cl)ccc21 (stereo not drawn) | 3 | · | · | · | · | ·
N/C(=N\OC(=O)c1ccccc1Cl)c1cccc([N+](=O)[O-])c1 | 51 | · | 284% | 9% | -26% | ·
O=C(c1cc(C(=O)N2CCCC2)cc([N+](=O)[O-])c1)N1CCCC1 | 24 | · | 12% | 15% | 29% | ·
COc1ccccc1N1CCN(C(=O)c2ccccc2NC(=O)C2CCCCC2C(=O)O)CC1 (stereo not drawn) | -5 | -4% | 15% | -1% | 7.4µM* | ?
COc1cc(C(=O)NC(C)c2cnn(-c3ccccc3C)c2C)cc(OC)c1OC (stereo not drawn) | 46 | ? | ? | 4% | 7% | 15%[46.1 µM]
Cc1nn(-c2ccccc2)nc1CNC(=O)CC(C)(C)C | 23 | · | 2% | 5% | 25% | ·
Cc1cc(C)c2sc(N(CCN(C)C)C(=O)c3ccc4ccccc4c3)nc2c1 | + | · | -21% | ? | -8% | ·
Cc1ccc(O)c(/C=N/NC(=O)C2=NNC(c3ccccc3)(c3ccccc3)C2)c1 | · | · | 2.9µM* | 14% | ? | ·
Cc1nn2c(C)c(C(=O)N3CCN(c4ccccc4)CC3)cnc2c1-c1ccccc1 | -11 | 23%[46.1 µM] | · | · | · | ·
COc1cc2c(cc1OC)C(O)=CC(=O)C2=O | -23 | · | · | · | · | ·
CC(=O)c1ccc(N2CCN(C(=O)C3CCCN(S(=O)(=O)c4cnc[nH]4)C3)CC2)cc1 (stereo not drawn) | 71 | 30% | ? | -5% | 5.9µM* | 18%
CCN1CCN(CC2COc3ccccc3O2)CC1 (stereo not drawn) | -64* | · | 35% | 8% | 4% | ·
Cc1ccccc1NC(=O)Cc1nc(COC(=O)Cc2cccc(C(F)(F)F)c2)cs1 | -14 | · | · | · | · | ·
SMILES | HCMV antiviral | Lassa entry inh | Pf growth 48h | HCV inh | Pf growth 96h | Marburg entry inh
COc1cc(O)c(C(C)=O)c2c1C=CC(C)(C)O2 | 13 | · | · | ? | · | ·
O=C(O)[C@@H]1C[C@@H](O)CN1 | 17 | · | · | · | · | ·
CCOC(=O)c1c(NC(=O)CCCOc2ccc(C(C)(C)C)cc2)sc2c1CCCC2 | 17 | 19%[46.1 µM] | · | · | · | ·
COc1ccc2c(c1)CCC1=C2NC(=S)NC1c1ccc(N(C)C)cc1 (stereo not drawn) | -35 | ? | ? | 11µM* | ? | ?
CN1C(=O)COc2c(C(=O)NC3CN4CCC3CC4)cc(Cl)cc21 (stereo not drawn) | · | · | 5% | · | 4.8µM* | ·
C=C(C)CNC(=S)NNC(=O)CCn1c2cc(Cl)ccc2c2ccc(Cl)cc21 | -24 | 0% | 7.4µM* | -8% | 82% | ?
Cc1ccc(/C=N/NC(=O)C2CC(=O)N(c3ccccc3)C2)s1 (stereo not drawn) | ? | ? | 12% | -9% | 93% | 4%
O=C(N/N=C/C=C/c1ccccc1)c1n[nH]c2c1CCC2 | -21 | -5% | · | -29% | -18% | ?
Cc1ccc(N2CCCn3c2nc2c3c(=O)n(CC(=O)OCc3ccccc3)c(=O)n2C)cc1C | · | · | 12µM* | · | 5.2µM* | 6%
Cc1cc(NC(=O)COC(=O)c2ccc([N+](=O)[O-])cc2Cl)no1 | 0 | · | -14% | 3% | ? | ·
N#Cc1ccc(C(=O)NCC(c2ccco2)N2CCCCC2)cc1 (stereo not drawn) | -29 | 2% | · | -30% | 10µM* | -3%
O=C(CSCc1cccc(Cl)c1)OCc1nc2ccsc2c(=O)[nH]1 | -10 | -1% | 26% | -3% | 6% | 8%[46.1 µM]
O=C(CN1CCCCC1)N1c2ccccc2CCc2ccccc21 | -14 | 0% | · | -3% | ? | ?
O=C(N/N=C/c1c[nH]c2ccccc12)c1cc(Br)ccc1O | 19 | · | 31% | 15% | -2% | ·
Cc1ccc(NC(=O)Nc2ccc3c(c2)N(C)C(=O)CS3)nc1 | -20 | -20% | ? | ? | ? | -30%
c1ccc(-c2nc3ccccn3c2NC2CCCC2)nc1 | -38 | -2%[46.1 µM] | 10µM* | ? | 19% | ?
Cc1cccc(C)c1NC(=O)COC(=O)CCc1c[nH]c2ccccc12 | -13 | · | 3.7µM* | -1% | 6.6µM* | ·
CCC(CC)C(=O)c1c[nH]c(C(=O)NCc2ccc(F)cc2)c1 | 80 | · | 0%[0.00184 µM] | 3% | -3% | ·
Cc1cc(C(=O)CCl)c(C)n1CCc1ccccc1 | -100* | ? | -13% | 8.9µM* | -26% | ?
Cc1ccc(C)c(NS(=O)(=O)c2ccc3c(c2)NC(=O)CCS3)c1 | -29 | -21%[46.1 µM] | -17% | -1% | 9.3µM* | -13%[46.1 µM]
CCCCCCCCN1C(=O)[C@@H](CC(=O)NCC23CC4CC(CC(C4)C2)C3)C[C@@]2(C(=O)OC)C1=C[C@H](C(C)(C)C)O[C@@H]2C | -29 | · | · | · | · | ·
CCOc1cccc(-c2nn(-c3ccccc3)cc2/C=C(/C#N)C(=O)NCCCn2ccnc2)c1 | ? | ? | 2.6µM* | 18µM* | ? | ?
C=CC[n+]1c(-c2ccc(OCC)cc2)csc1NNC(=O)Nc1ccccc1 | -88* | ? | · | 7.1µM* | ? | -7%
COc1cc(CNCCO)ccc1OCCc1ccccc1 | 51 | 13%[46.1 µM] | -19% | ? | 8% | ?
CCC(C)(C)NC(=O)C(c1ccc(C)o1)N(Cc1ccc2c(c1)OCO2)C(=O)c1snc(C(N)=O)c1N (stereo not drawn) | -18 | · | -12% | 1% | ? | -20%[46.1 µM]
O=C(NCCOc1ccc(Cl)cc1)c1ccco1 | -26 | 28% | -3% | -3% | 2.1µM* | -5%[46.1 µM]
